Reference: paper PMC10668032, “Altered binding affinity of SIX1-Q177R correlates with enhanced WNT5A and WNT pathway effector expression in Wilms tumor”
Over roughly 33,000 sequences, “e-score” has its median near -0.053; the highest 2% begin near 0.38. For the sample, the highest values were picked, then their nearest neighbours and some sequences at random.

target: T1, SIX1 homeodomain (reference allele) (human, UniProt Q15475 108-198); test: universal protein binding microarray; Universal all-10-mer PBM (8x60K, AMADID 030236), 300 nM GST-tagged protein, Alexa Fluor 488 anti-GST; buffer, salt, pH and temperature not stated (as in Berger); high values mean tight binding; conditions: protein: ivt; tags: N-terminal GST; dsDNA, one strand shown
T1 sequence: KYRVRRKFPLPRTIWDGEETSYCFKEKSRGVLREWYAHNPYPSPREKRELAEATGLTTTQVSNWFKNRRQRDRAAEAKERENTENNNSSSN
Procedure, shortened: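 Binding of GST-tagged homeodomains is given as 8-mer E-scores from the Universal PBM Analysis Suite. The proteins were produced by in vitro transcription/translation, quantified by anti-GST western blot against a recombinant GST standard curve, and applied in duplicate at 300 nM final concentration to universal 'all 10-mer' protein binding microarrays (8×60K format).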

Sequence	binding signal [E-score]
CCTCGAGG	0.197 ± 0.043
ACATATAT	0.252 ± 0.0998
ATACATTG	0.218 ± 0.012
ACTATCTC	0.209 ± 0.0851
GCTGAGAC	0.214 ± 0.0303
AGGATATA	0.346 ± 0.0479
ATACCTTA	0.385 ± 0.0525
GATAGTCA	0.189 ± 0.0298
ATCTGATC	0.419 ± 0.0129
CCGTCTAC	0.171 ± 0.0578
AGTATATC	0.383 ± 0.0642
CGCTGATA	0.325 ± 0.0672
GGTGTACA	0.306 ± 0.0258
ATACCCAT	0.393 ± 0.00746
GGTTAGAA	0.153 ± 0.0251
AGTGTACC	0.16 ± 0.0592
GGTATAAC	0.301 ± 0.0179
GATAGCCC	0.303 ± 0.0137
ATCACGTC	0.189 ± 0.0151
CGATCATA	0.276 ± 0.0116
GGATATCC	0.4671 ± 0.00165
ATATCACA	0.432 ± 0.0476
GTGTATCA	0.4623 ± 0.00404

Sequence	binding signal [E-score]
ATATTGTA	0.294 ± 0.0399
ATACCAAA	0.317 ± 0.0247
TATATTGA	0.258 ± 0.0428
ATATAAGG	0.189 ± 0.0368
ATATCTAG	0.285 ± 0.0844
ATACTCTA	0.268 ± 0.0991
CTTACACC	0.203 ± 0.0268
ATCAGGAT	0.394 ± 0.00836
CCATACAC	0.174 ± 0.121
ACGAATAT	0.179 ± 0.047
ACTGATAT	0.442 ± 0.0273
ATGGGATA	0.36 ± 0.00494
GATATGAC	0.357 ± 0.048
AGATAACG	0.191 ± 0.042
ATACTTTG	0.253 ± 0.096
GAGTATCA	0.47 ± 0.0248
ATCTCTTG	0.224 ± 0.039
CTTGATCC	0.361 ± 0.00995
TATCAAGA	0.302 ± 0.0583
ACCCAATA	0.158 ± 0.0255
GCTGATAC	0.459 ± 0.00926
AGCCCCTA	0.153 ± 0.0497
ATCCCTTC	0.303 ± 0.0125

Sequence	binding signal [E-score]
ACGTCTCA	0.322 ± 0.0324
AGGTATAC	0.4 ± 0.0358
CGCTATCA	0.34 ± 0.0391
CTATCAAC	0.29 ± 0.0532
AGATATCT	0.385 ± 0.082
CGAATACA	0.151 ± 0.0627
ATGAGAAG	0.176 ± 0.0788
ATCCCCGG	0.307 ± 0.0247
AAAATCCG	0.175 ± 0.0497
CGGTATCA	0.4855 ± 0.000332
AAGAGGAT	0.212 ± 0.00759
ATATCCTC	0.426 ± 0.02
AATCCGAT	0.3407 ± 0.0025
AGGGTATA	0.407 ± 0.0114
AGGATCTC	0.292 ± 0.0258
TATCCTGA	0.382 ± 0.0186
AACGATCT	0.176 ± 0.00697
ATCACGAA	0.172 ± 0.0453
AGATACGC	0.349 ± 0.00878
TAAGGATA	0.276 ± 0.0458
TACCAATA	0.204 ± 0.0104
ACACCCTA	0.31 ± 0.00433
TATATTCA	0.166 ± 0.0205

Sequence	binding signal [E-score]
AGATCCTG	0.252 ± 0.0351
AAGATATC	0.445 ± 0.0468
GGGATAAA	0.212 ± 0.0282
ACCAGTAT	0.24 ± 0.0167
CGCTATCC	0.339 ± 0.0225
AATATCCT	0.282 ± 0.0516
ACACCCCT	0.327 ± 0.0413
AACTATAC	0.24 ± 0.0587
GCTTATCC	0.304 ± 0.0229
GATTATCA	0.2193 ± 0.00188
GAATACTC	0.155 ± 0.0382
AGTATACG	0.26 ± 0.0621
ATACTGGA	0.325 ± 0.00489
TATAGCGA	0.164 ± 0.0391
CTTGACAC	0.244 ± 0.0534
GACACCAA	0.364 ± 0.0101
CTGTGATA	0.39 ± 0.0381
GGGATCAA	0.386 ± 0.0187
GGTTGATA	0.384 ± 0.0228
AATACGTA	0.237 ± 0.0731
CGGGCTCA	0.2 ± 0.0586
AGATCGCC	0.288 ± 0.0356
TAACGATA	0.315 ± 0.0478

Sequence	binding signal [E-score]
ATCATCAG	0.154 ± 0.0285
CTCAGGTA	0.16 ± 0.0411
CGGATAGA	0.355 ± 0.012
ACATATCG	0.389 ± 0.0479
ATAATATG	0.27 ± 0.0724
GATATATC	0.441 ± 0.0284
AGTATTAA	0.233 ± 0.112
AGTATTAG	0.301 ± 0.0212
ACCGACAC	0.2857 ± 0.000453
AGATAGGG	0.263 ± 0.0607
GGCAGATA	0.216 ± 0.0469
CGTCTCGC	0.167 ± 0.0173
ATCAAGCA	0.174 ± 0.047
ATAGGGCG	0.158 ± 0.0277
AATACGGA	0.169 ± 0.0478
GATCCTAC	0.32 ± 0.0262
AACTGGAT	0.172 ± 0.0594
ATCCGAAA	0.246 ± 0.022
ATACACCG	0.398 ± 0.0351
